Compound activity as filed in PubChem BioAssay.
Shown are actives, neighbours in structure and some others; about 7.2% of the full set was active somewhere.
AHR act – activators of human aryl hydrocarbon receptor | hit rate 2.5% among 320,000 | activation, % at 5 µM | AHR-responsive luciferase reporter cells, luminescence | AID 2796 | P35869; in the data active = activation above about 47%;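 also: 0% = vehicle wells and 100% = reference agonist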
ALR H2O2 inh – human ALR oxidase inhibition via reduced H2O2 | P55789 | hit rate 3.8% among 290,000 | inhibition, % (test concentration not listed) | purified ALR, DTT oxidation, H2O2 HRP-luminol luminescence;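 active = mean replicate inhibition above about 79%, with every replicate also reaching it, limit read from the data; inconclusive = only one of the two criteria met; inactive = mean below limit and not every replicate reaching it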
Target sequence (P55789 whole entry, looked up): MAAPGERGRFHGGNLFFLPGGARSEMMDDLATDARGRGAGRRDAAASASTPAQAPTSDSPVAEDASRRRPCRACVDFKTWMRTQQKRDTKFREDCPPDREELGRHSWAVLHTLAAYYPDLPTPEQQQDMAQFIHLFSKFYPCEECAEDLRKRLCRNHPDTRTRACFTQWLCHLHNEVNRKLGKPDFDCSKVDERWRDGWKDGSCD
VLA-4 inh – inhibition in a human VLA-4 binding assay; P13612; VLA-4 expressing cells, ligand binding flow cytometry; inhibition, % (about 7 µM as worked out from the volumes in the protocol); hit rate 0.2% among 330,000; in the data active = inhibition above about 50%
Mot1-301 SUMO – SUMOylation pathway inhibition by Mot1-301 growth rescue. S. cerevisiae Mot1-301 growth rescue, ATP luminescence, 38.5C; percent above DMSO median, 100 means doubled. growth rescue, % at 18.8 µM. hit rate 1% among 320,000. AID 2716;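 active = every valid replicate shows activation above 250% relative to neutral control wells; inactive = the rest, any valid replicate at or below 250%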;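 also: OY570 slx delta 5 strain wells were the positive control but not used for scaling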
A1 inh – inhibitors of the anti-apoptotic protein A1, read as caspase activation; MEF A1-2A-BIM cells, Caspase-Glo 3/7 luminescence, 3 h; percent of clofoctol response, vehicle zero; caspase activation, % (test concentration not listed); hit rate 0.066% among 330,000;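 active = over half of replicate activation scores above 10%, or exactly half above 10 with the replicate mean above 10; inconclusive = replicate mean below 10 yet half the replicates above 10; inactive = over half of replicates below 10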
Efflux pump inh – blocks antifungal efflux pumps in multiplex yeast assay | AID 485275 | hit rate 0.44% among 330,000 | inhibition, % at 10 µM | S. cerevisiae Candida pump triplex, Nile Red efflux;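 active = plate passing quality check with inhibition over a set limit, or well fluorescence over plate mean plus 4 SD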;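 also: Nile Red retained in pooled yeast measured as flow cytometry median fluorescence; 0% = buffer negative control and 100% = Enniatin B positive control; higher means more Nile Red kept so more efflux inhibition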
The depositor's hits bear a star; ? = inconclusive; · = not tested or not shown.

SMILES | AHR act | ALR H2O2 inh | VLA-4 inh | Mot1-301 SUMO | A1 inh | Efflux pump inh
Cc1nn(C)c(C)c1C1C(C#N)=C(N)OC2=C1C(=O)CCC2 (stereo not given) | -3 | · | 11 | 311* | 1 | 0
COC(=O)C(NC(=O)C(C)NC(=O)OCc1ccccc1)C(C)C (stereo not given) | -2 | -6 | 18 | 247 | 0 | 0
CC(=O)NN1C(=O)/C(=C\c2ccc(C)cc2)SC1=S | 0 | -4 | 10 | 4 | 0 | 0
COc1ccc(S(=O)(=O)Nc2cccc3c2O[C@H](CN(C)C(=O)Nc2ccc4c(c2)OCO4)[C@@H](C)CN([C@H](C)CO)C3=O)cc1 | -1 | -10 | 1 | 0 | 0 | 0
O=P(COCCOCCOCP(=O)(c1ccccc1)c1ccccc1)(c1ccccc1)c1ccccc1 | 1 | 0 | 6 | 162 | 0 | 0
CN(/N=C/C=C/c1ccccc1)c1cc(=O)n(C)c(=O)[nH]1 | 70* | -97 | -12 | -1 | -2 | 0
Cc1ccc(S(=O)(=O)Nc2cc(=O)[nH]c(SCc3ccccc3Cl)n2)cc1 | 8 | 96* | -3 | 11 | -1 | 0
Cc1cc(C)cc(C(=O)Nc2nc3ccccc3[nH]2)c1 | 57* | -5 | -9 | 16 | -1 | 0
COc1ccccc1-c1cc(C(F)(F)F)nc(S(=O)(=O)CCCC(=O)N2CCOCC2)n1 | -8 | · | -8 | 11 | 6.1* | 0
COc1ccc(N2CCN(C(CNC(C)=O)c3ccc4c(c3)OCO4)CC2)cc1 (stereo not given) | 1 | 88* | 0 | -15 | -1 | 0
CCOc1ccc(Br)cc1C(=O)N/N=C/c1c[nH]c2ccccc12 | 47* | -9 | 4 | 50 | 1 | 0
CC1(C2CC2)NC(=O)N(CC(=O)Nc2cc(S(=O)(=O)N3CCCCC3)ccc2Cl)C1=O (stereo not given) | 1 | · | 10 | 3 | 2 | 0
O=C(NCCSCc1ccccc1)c1ccc(C2SCC(=O)N2Cc2ccccc2)cc1 (stereo not given) | 0 | -8 | -7 | -15 | 0 | 0
O=C(OCC(=O)N1CCN(c2ccccc2)CC1)c1ccc(Cl)nc1 | 0 | 97* | 7 | -8 | 0 | 0
O=C1c2ccccc2CC1(Cc1ccccc1)Cc1ccccc1 | 3 | -15 | 7 | -21 | 1 | 0
Cc1sc2nc(CSC(C)C(=O)Nc3ccc(C(N)=O)cc3)[nH]c(=O)c2c1C (stereo not given) | 5 | 100* | 3 | 5 | 1 | 0
O=C(CSc1ccc(-c2ccco2)nn1)Nc1ccccc1 | 0 | 98* | 14 | 183 | 0 | 0
COC(=O)/C(=C/c1c[nH]c2ccccc12)NC(C)=O | -2 | 30 | 2 | -4 | 0 | 0
Cc1ccccc1N/N=C1\CCCNC1=O | -5 | 34 | 5 | -7 | 0 | 0
Cc1cc(N)ccc1N1CCCC1 | 7 | 98* | -1 | -27 | 0 | 0
O=C(N/N=C/c1cn(-c2ccccc2)nc1-c1cc2ccccc2o1)c1cccnc1 | 51* | -3 | -8 | -3 | -1 | 0
O=C(/C=C/c1ccc(Cl)c([N+](=O)[O-])c1)Nc1cccnc1 | 1 | · | 5 | 13 | -1 | 0
O=C(O)CCN1C(=O)C2C3C=CC(C2C1=O)C1C(=O)N(CCC(=O)O)C(=O)C31 (stereo not given) | · | 16 | 8 | 208 | 0 | 0
CCn1c(C)c(C(C)=O)c(N2CCN(c3ccccc3)CC2)nc1=S | 10 | 97* | 18 | 7 | 0 | 0
COc1cc(/C=N\Nc2nncn2N)ccc1OC(C)=O | 14 | 26 | -3 | -8 | 0 | 0
SMILES | AHR act | ALR H2O2 inh | VLA-4 inh | Mot1-301 SUMO | A1 inh | Efflux pump inh
Cc1cc(C)c(C)c(S(=O)(=O)Nc2cccc(S(=O)(=O)Nc3ccccc3C(=O)O)c2)c1C | 0 | 13 | 7 | 0 | -1 | 0
O=S(=O)(Nc1c(O)ccc2ccccc12)c1cccc2ccccc12 | 39 | 87* | -30 | -23 | 1 | 0
Cc1ccccc1C(=O)N1CCC(C(=O)Nc2sccc2C(N)=O)CC1 | -1 | 12 | 8 | 3 | 0 | 0
O=C(NCc1ccncc1)Nc1ccc(Cl)cc1Cl | 49* | -3 | -2 | · | ? | 0
Nc1ccc2nc(CCCCc3nc4ccccc4[nH]3)[nH]c2c1 | · | 100* | -4 | -1 | 0 | 0
CCn1c(=O)n(CC)c2cc(N3CCCC3)c(NC(=O)c3ccccc3C)cc21 | 5 | 99* | 1 | 6 | 1 | 0
CCN(CC)c1ccc(NC(=O)c2cccnc2)cc1 | 0 | 99* | -6 | 364 | 1 | 0
COC(=O)c1cnn2c(C(F)(F)F)cc(-c3ccccc3)nc12 | 2 | -2 | 9 | -6 | 0 | 1
CC1(C)CN(c2ccc(C(=O)c3ccccc3)cc2)C1=O | 4 | -3 | -1 | 11 | 1 | 0
CC(=O)Nc1nn(C)c2nc3cc(C)ccc3cc12 | 71* | -5 | 16 | -5 | 0 | 0
O=C(/C=C1\SC(=O)NC1=O)Nc1ccc(F)cc1 | -1 | 97* | 6 | -2 | -1 | 0
COc1cccc(NC(=O)C(C)OC(=O)c2n[nH]c3ccccc23)c1 (stereo not given) | 11 | · | -24 | -9 | 0 | 0
Cc1[nH]c2ccccc2c1C(=O)CN1CCCC1 | 2 | -15 | 4 | 69 | 0 | 0
O=C(COC(=O)c1cc(=O)[nH]c2ccc(Br)cc12)c1ccccc1 | 2 | -12 | 0 | 1 | 0 | 0
CCN(CC)c1ccc(NC(=O)CCNC(=O)c2ccco2)cc1 | 0 | 99* | 4 | 14 | 0 | 0
COCCNC(=O)/C(C#N)=C/c1ccc(O)c([N+](=O)[O-])c1 | 1 | 16 | -4 | · | -1 | 0
O=C(Nc1c(C(=O)O)oc2ccc(Br)cc12)c1ccccc1 | 11 | 95* | 4 | -7 | 0 | 0
CCOC(=O)/C(=N\Nc1cc(C(F)(F)F)ccc1Cl)N(CC)CC | 5 | 0 | -1 | 43 | 1 | 0
Cc1cc(C)c2nc(-c3ccccn3)cc(C(=O)N3CCCC3)c2c1 | 56* | -8 | 0 | -4 | -1 | 0
O=C(Nc1ccc(Cl)cc1)Nc1ccc2c(c1)OCO2 | 59* | -3 | -10 | -3 | -3 | 0
CC(=O)Nc1ccc(SC[C@H](c2ccccc2)N2CCN(CCc3ccccc3)CCC2=O)cc1 | 25 | 98* | 9 | -15 | -1 | 0
S=c1[nH]nc(-c2cccnc2)n1/N=C/c1ccco1 | 6 | 18 | -8 | -12 | 1 | 0
FC(F)(F)c1ccc2c(c1)[nH]c(=S)n2C1CC1 | 3 | -5 | 7 | -11 | 0 | 0
CCn1c(SCc2nc3sc(C(=O)O)c(C)c3c(=O)[nH]2)nc2ccccc21 | 1 | 98* | 20 | 65 | 1 | 0
O=C(Nc1nnc(C2=COCCO2)o1)c1cccc(Br)c1 | 9 | 46 | 0 | -15 | 1 | 0
CCc1nc(N[C@@H](Cc2c[nH]c3ccccc23)C(=O)O)c2oc3ccccc3c2n1 | 15 | 89* | 0 | 7 | 1 | 0
O=C1CCC(=O)N1CCc1c[nH]c2ccccc12 | -5 | 19 | 1 | -15 | -1 | 0
